This experiment deals with RARb:RXRa (NR concentration 270 nM, RXRa partner concentration 90 nM). Briefly: PBM binding z-score (relative to random genomic background probes); higher = stronger binding; sequences stand for … in GC…GCGATTGACAGCGTAGAATGAAGG
In short, it runs like this:
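On custom Agilent 4×180K arrays, double-stranded probes with 34-nt variable regions carried direct-repeat seeds, single-nucleotide variants, half-site ablations or random human genomic background. Ligand-free nuclear receptor dimers were applied for 1 h, and binding was read with antibodies against each partner (one per run). Binding z-scores come from regression-normalized fluorescence, with the random background probes as reference.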
On to TCTGCTAGGTCAGTTCGTCAGCTAACGAGCTGCC, for which the PBM binding z-score came out at 3.01.

For the sequence CCTACTGGGGCAAAAAGGTCATTGATGCCGATAA, the PBM binding z-score stood at 4.08.

TTACCAAGGTGAAAGGTAGTTGATGCACGCCTTG displayed a PBM binding z-score of 1.56.

As for TCAGACAGGTGAAGGTAACTTAGGTACGCAGTCG, the PBM binding z-score is 1.15.

For GCTGCTAGGTCAGGTGGGTCAGCTAACGGGTACG, the PBM binding z-score is 3.56.

As for TAGCCTAGCTCATTGGGCCAGTATAGTACGCATC, the PBM binding z-score is -0.719.

With AACACAGGGTCATCGTAGGCCAGAGTACGCACAG, the PBM binding z-score came to 4.3.

Turning to GTACCAAGGTGGATAGGTCGTTGATGAGTAGGCG, the PBM binding z-score was 0.368.

On to ACTATTAGTTGAGACGAGGGTAACCGATAGGTTG, for which the PBM binding z-score stood at 0.342.

CGTCAAAGTTCTACTAAGGTAACGTAAAGCACGC returned a PBM binding z-score of 0.603.

For the sequence CGTCCAAGGTCAGAGGTCAGTGAAGAGATGACGG, the PBM binding z-score stood at 5.55.

As for GCTATTAATTGAAAGGGCAACCGAATGATTCTCG, the PBM binding z-score worked out at 2.02.

In the case of GCATATAGGTAATACAAGGTGAACGTCCGATTGT, the PBM binding z-score worked out at 0.51.

CGTGCAAGGTCATAGGAGGTCAGTGAAGACAGAT came in with a PBM binding z-score of 5.41.

CAAACTAGGTCACCGGAAGGTCAAAGTCCGCATG came in with a PBM binding z-score of 5.37.

On to TAGGCTAGGTCATGGGCCAGTATACCACGCGAAC, for which the PBM binding z-score is 4.04.

The sequence CGTCCAAGGTCAGAGAGGTCAGGGAATGCCGAGT yielded a PBM binding z-score of 5.55.

For AGAATGACGTTATTAAGATCAGGGAATTGCGGTC, the PBM binding z-score was -0.451.
